Source: PubChem BioAssay (National Center for Advancing Translational Sciences (NCATS))
Most compounds without a hit are left out; they make up all but 18% or so of the library.
DT40 TDP1 no CPT: qHTS for Inhibitors of human tyrosyl-DNA phosphodiesterase 1 (TDP1): qHTS in cells in absence of CPT. DT40 Tdp1-/- hTDP1 cells, no CPT, ATP luminescence, 48 h. Potency, µM (titrated, usually from 46.2 µM), for inactives: at the top dose activity change, negative = growth inhibition, most hits filed as inhibitors. 420,000 compounds, 15% hits. AID 686978, 2013; also: potency is read from the fitted curve at half-maximal effect; nearly all actives have a fitted effect of over 55% in size
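Readout: luminescence from CellTiter-Glo after 30 min in the dark at RT. Cells: DT40 Tdp1-/- with stable hTDP1, 400/well. Exposure: compounds alone, ≥48 hr, 37 °C.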
IL-1B inflam inh: blocks inflammasome-driven IL-1 beta release; THP-1 LPS/ATP IL-1B secretion, AlphaLISA, 16 h; active compounds read low; activity change, % at 57.5 µM; 360,000 compounds, 4.7% hits; AID 743279; in the data active = activity change below about -50%; inconclusive = mostly about -30% to -49%
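Secreted IL-1B measured by AlphaLISA bead assay after 16 h compound exposure of THP-1 cells; compounds (final up to 57.5 uM) added 1 h before LPS (250 ng/mL) and ATP (1.25 mM) stimulation; lower signal means less secretion.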
Gal4-VP16 FLuc: counter-screen for ROR gamma inhibitors: Gal4-VP16 reporter; Drosophila S2 Gal4-VP16 UAS-luciferase, luminescence, 20 h; Potency, µM (titrated, usually from 53.6 µM), without a hit: at the top dose activity, negative = inhibition, hits mostly inhibitors; 310,000 compounds, 3.5% hits; AID 2546;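 also: Gal4-VP16 expression switched on by copper sulfate through the metallothionein promoter; potency is read from the fitted curve at half-maximal effect; nearly all actives have a fitted effect of over 50% in size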
RORg inh: ROR gamma (mouse) transcription inhibition; 310,000 compounds, 5.4% hits; Drosophila S2 Gal4-RORgamma UAS-luciferase reporter, 20 h; AID 2551; Potency, µM (titrated, usually from 53.6 µM), for the others: at the top dose activity change, negative = inhibition, actives largely listed as inhibitors; P51450; also: potency is read from the fitted curve at half-maximal effect; nearly all actives have a fitted effect of over 60% in size
Target sequence (P51450 whole entry, looked up, the tested form may be a part): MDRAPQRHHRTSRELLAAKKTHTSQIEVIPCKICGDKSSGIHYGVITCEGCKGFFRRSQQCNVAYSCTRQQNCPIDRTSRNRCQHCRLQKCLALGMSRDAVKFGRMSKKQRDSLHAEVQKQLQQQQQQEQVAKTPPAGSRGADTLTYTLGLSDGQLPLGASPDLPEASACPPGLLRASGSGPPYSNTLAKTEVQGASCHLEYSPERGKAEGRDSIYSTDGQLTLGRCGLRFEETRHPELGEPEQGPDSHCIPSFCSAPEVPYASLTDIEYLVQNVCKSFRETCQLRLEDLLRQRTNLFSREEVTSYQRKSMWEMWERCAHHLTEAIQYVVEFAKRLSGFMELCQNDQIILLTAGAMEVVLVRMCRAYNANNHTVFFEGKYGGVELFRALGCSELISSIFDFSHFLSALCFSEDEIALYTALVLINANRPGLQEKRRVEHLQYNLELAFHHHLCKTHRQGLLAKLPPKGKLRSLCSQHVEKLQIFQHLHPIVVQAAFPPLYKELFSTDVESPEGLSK
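Drosophila Schneider cells stably carrying a metallothionein-driven Gal4 DBD–ROR gamma fusion and a UAS-Photinus luciferase reporter were exposed to compound for 1 hr, then induced with copper sulfate (700 uM final) for 20 hr at ambient temperature before luminescence reading.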
DT40 TDP1 CPT: growth inhibition of DT40 Tdp1-/-;hTDP1 cells with camptothecin (screen for TDP1 inhibitors). chicken DT40 Tdp1-/-;hTDP1 cells + 20 nM CPT, ATP luminescence, 48 h. Potency, µM (top dose mostly 46.2 µM), for inactives: top-dose activity change, negative = growth inhibition, usual class: inhibitors. 420,000 compounds, 12% hits. AID 686979; also: potency is read from the fitted curve at half-maximal effect; nearly all actives have a fitted effect of over 55% in size
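Cell growth measured by CellTiter-Glo luminescence after a minimum 48 h, 37 C compound exposure with 20 nM CPT in Tdp1-knockout DT40 cells stably expressing hTDP1, seeded 400/well; qHTS titration format.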
LDHA block: blocks human lactate dehydrogenase A | P00338 | purified LDHA, NADH/diaphorase-resazurin fluorescence; active compounds read low | activity change, % (values are at about 110 or 230 µM) | 480,000 compounds, 0.15% hits; in the data active = activity change below about -30%; inconclusive = mostly about -25% to -30%;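 also: plate controls were DMSO wells for no effect and wells without enzyme for full effect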
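Resorufin fluorescence (ex540/em590), read at 0 and 20 min after diaphorase/resazurin addition, reports the NADH left after a 5 min room-temperature reaction of 2 nM human LDH5 with 0.06 mM NADH and 0.2 mM pyruvate.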
* marks the source's active call; other numbers are inactive results; ? = inconclusive; nt = no result shown; [ ] = another dose, or the depositor's remark. Unless noted, calls follow the shape of the dose curve; as a rule, active = well fitted curve in the direction sought with a large enough effect; inconclusive = small, poorly fitted or top-dose-only effect, or another doubt; inactive = no such curve, though single readings can be large; an effect the other way counts as inactive or inconclusive. Unless noted, % is scaled to controls: 0 for no effect and ±100 for the full control effect.

SMILES	DT40 TDP1 no CPT	IL-1B inflam inh	Gal4-VP16 FLuc	RORg inh	DT40 TDP1 CPT	LDHA block
CC(C)OCCCn1c(=O)c2ccccc2n2c(-c3cc(Cl)ccc3O)nnc12	18µM*	nt	nt	nt	?	2
O=c1c2ccccc2c(C=Nc2cccc(O)c2)c(O)n1-c1ccc2c(c1)OCO2	12µM*	?	?	?	6.5µM*	-1
Cc1ccc(NS(=O)(=O)c2ccc(Cl)c(C(=O)Nc3ccccc3-c3nc4ccccc4[nH]3)c2)cc1C	8.2µM*	-13	-9%	?	7.3µM*	-5
CN1CCN(c2ncc3nc(-c4cccc(C#N)c4)c(=O)n(Cc4ccc(F)cc4)c3n2)CC1	?	nt	20µM*	?	?	nt
CN1C(=O)CSc2ccc(NC(=O)N3CCN(c4ccccn4)CC3)cc21	?	54	1%	2%	?	3
O=c1ccc2ccc(OCc3nc(-c4cccc(Cl)c4)no3)cc2o1	nt	nt	nt	nt	nt	-12
Cc1cc2oc(=O)cc(CN(C)CCOc3ccccc3F)c2cc1C	nt	nt	nt	nt	nt	6
Cc1cc(Br)cn2c(Cc3ccsc3)c(C3CCCCC3)nc12	?	0	nt	nt	?	7
CCN(CC)CCN(C(=O)c1cc2c(ccc3ccccc32)oc1=O)c1nc2cc3c(cc2s1)OCCO3	21µM*	-61*	?	-127%	18µM*	-4
Cn1c(/C=N/NC(=O)c2ccccc2)nc2ccccc21	26µM*	57	0%	13µM*	?	1
Cc1ccc(Nc2sc(C(=O)c3ccccc3)c(N)c2C(=O)NC(C)C)cc1	?	nt	nt	nt	?	-2
CC(C)Oc1cccc(C(=O)C2CCCN(C(=O)c3ccc4c(c3)OCO4)C2)c1 (stereo not drawn)	?	3	-5%	0%	?	-18
Cc1n[nH]c(C)c1C(=O)CC1(O)C(=O)N(CCc2ccccc2)c2ccc(Cl)cc21 (stereo not drawn)	23µM*	5	-7%	-7%	?	0
CCN(c1ccccc1)S(=O)(=O)c1cccc(C(=O)Nc2cccc(C)n2)c1	21µM*	-4	nt	nt	23µM*	4
CCOc1ccc(C2C(C#N)=C(N)Oc3cc(C)n(Cc4cccnc4)c(=O)c32)cc1OCC (stereo not drawn)	nt	nt	nt	nt	nt	-7
Cn1c(NCCN2CCCC2)nc2cc(-c3ccccc3)sc2c1=O	?	-27	nt	nt	?	-5
CCC(=O)N1CCC1(C)C(=O)Nc1cccc2cccnc12 (stereo not drawn)	-16%	2	nt	nt	1%	-14
COc1cc(OC)cc(C(=O)NCc2ccc(-n3cccc3)cc2)c1	?	-17	-3%	8%	18µM*	-20
COc1ccc(C(C)=O)cc1COC(=O)C1CC2CCCC(C1)C2=O (stereo not drawn)	nt	nt	nt	nt	nt	-5
CC(C)c1ccc(/C=C/C(=O)Nc2c(F)c(F)c(F)c(F)c2F)cc1	nt	nt	nt	nt	nt	3
O=C(Cc1cccc(NC(=O)C2CCN(C(=O)CCc3ccccc3)CC2)c1)Nc1cccc(C(=O)N2CCCC2)c1	16µM*	-1	nt	nt	?	-1
Cc1ccc(C(=O)NC(=S)N2CCN(c3ccc([N+](=O)[O-])cc3)CC2)cc1	26µM*	-2	1µM*	0.71µM*	?	-3
COc1ccc(Cl)cc1Cn1c(C)c(C(=O)NCc2ccc(C#N)cc2)sc1=O	18µM*	-21	nt	nt	23µM*	-1
COc1ccc(C)cc1N=Nc1ccc(O)c2ncccc12	2.6µM*	-10	0.63µM*	0.79µM*	3.3µM*	5
CC(C)(C)Sc1ccc2nn(CC(=O)Nc3ccccc3F)c(=O)n2n1	nt	nt	nt	nt	nt	-1
SMILES	DT40 TDP1 no CPT	IL-1B inflam inh	Gal4-VP16 FLuc	RORg inh	DT40 TDP1 CPT	LDHA block
CCOc1ccc(-c2nc(CNC(=O)Nc3ccccc3Cl)c(C)o2)cc1	nt	nt	nt	nt	nt	15
Cc1cc(CSc2nnc(-c3cccnc3)n2Cc2ccccc2)no1	nt	nt	nt	nt	nt	8
COc1cc2nc(SCC(=O)c3ccc(Br)cc3)n3nc(C)nc3c2cc1OC	?	1	?	13µM*	?	-2
O=C(NCC1CCCO1)C(c1ccncc1)N(Cc1cccs1)C(=O)CN1C(=O)c2ccccc2S1(=O)=O (stereo not drawn)	0%	20	?	20%	9%	-8
Clc1cccc(N/N=C/c2ccncc2)c1	?	-53*	13%	?	-24%	-4
CCOc1cc(/C=C(\C#N)C(N)=O)cc(CSc2ccccc2)c1O	nt	nt	-7%	?	nt	nt
CC1CCCN(CC(O)COc2ccc(-c3ccccc3)cc2)C1 (stereo not drawn)	?	?	-2%	15%	?	-3
C/C(=N/Nc1ccc(S(N)(=O)=O)cc1[N+](=O)[O-])c1ccccc1F	nt	nt	nt	nt	nt	2
CCCCNC(=O)C1CC(c2c(Cl)cccc2Cl)=NO1 (stereo not drawn)	9.2µM*	20	2%	8%	9.2µM*	-5
COc1ccc2c(c1)sc(=NC(=O)CS(=O)(=O)c1ccc(F)cc1)n2C	21µM*	-8	nt	nt	?	-4
CCc1ccc(CN(C)CC(O)COc2cccc3ccccc23)cc1 (stereo not drawn)	?	-99*	-6%	-3%	?	6
N#Cc1ncn(CC(=O)NCC(=O)Nc2ccccc2Br)n1	nt	nt	nt	nt	nt	5
COc1cc(OC)c(C(=O)Nc2nnc(C(F)(F)F)s2)cc1OC	nt	nt	nt	nt	nt	1
C1CCC(CNc2c3c(nc4nnnn24)CCCC3)CC1	12µM*	-9	8%	8%	?	-9
S=c1[nH]nc(-c2ccco2)n1C1CCCCC1	-13%	17	?	10µM*	-1%	-1
Cc1cccc(C(=O)Nc2cccc(C(=O)OCc3cc(=O)n4nc(C(C)C)sc4n3)c2)c1	15µM*	nt	nt	nt	?	-3
O=C(NC1CCCC1)C1=Cc2cc(Cl)ccc2OC=C1	nt	nt	nt	nt	nt	0
CCOC(=O)c1ccccc1C(=O)c1ccccc1	nt	nt	nt	nt	nt	2
COc1ccccc1NC(C)c1nnc(-c2cccs2)o1 (stereo not drawn)	nt	nt	nt	nt	nt	0
CN(C)CCCN(Cc1cc2cc3c(cc2[nH]c1=O)OCO3)C(=S)Nc1ccccc1	-4%	-62*	-1%	1%	0%	-7
CC1(C)Cc2ccccc2C(NN=C2CCCC2)=N1	-29%	0	0%	-26%	10%	-4
Cc1cccc2c(=O)c(-c3ccccc3)c(NC(=O)c3ccco3)oc12	nt	nt	nt	nt	nt	3
CC(C)(C)C(=O)Nc1cccc(C(=O)NOCc2ccccc2)c1	nt	nt	nt	nt	nt	1
Cc1cc(C)c2nc(/N=C(\N)NC(=O)c3ccccc3)nc(C)c2c1	16µM*	-27	-13%	0%	-24%	4
